DAX1 inh-1 – NR0B1 (DAX1) inhibition | P51843 | HEK293 Gal4-DAX1 luciferase reporter, luminescence | inhibition, % at 6.75 µM | 340,000 compounds, 0.99% hits | AID 504766;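 active means inhibition above the mean over all tested compounds plus 3 SD, cut at about 4.2% in these data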;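 further: 0% = DAX1-transfected cells with DMSO and 100% = empty-vector control cells with DMSO; inhibition shows as a rise in luminescence from relieved DAX1 repression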
Target sequence (P51843 207-470 limits assumed): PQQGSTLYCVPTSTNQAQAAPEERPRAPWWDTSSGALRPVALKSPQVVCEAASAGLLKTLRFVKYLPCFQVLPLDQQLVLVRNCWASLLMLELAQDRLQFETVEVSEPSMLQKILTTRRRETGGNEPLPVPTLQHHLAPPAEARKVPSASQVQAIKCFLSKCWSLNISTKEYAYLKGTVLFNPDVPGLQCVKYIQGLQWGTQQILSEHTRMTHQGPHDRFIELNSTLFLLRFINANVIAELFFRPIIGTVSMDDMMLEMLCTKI
ssDAF-12 act – activates DAF-12 receptor from parasite S. stercoralis. HEK293 ssDAF-12/GRIP1 lit1-tk-luc reporter, luminescence; % of 3 µM dafachronic acid response. activation, % at 6.8 µM. 370,000 compounds, 1% hits;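 active means activation above the mean over all tested compounds plus 3 SD, cut at about 0.9% in these data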;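 further: 0% = DMSO-only wells and 100% = 3 µM delta7-dafachronic acid wells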
DAX1 inh-2 – DAX1 (NR0B1) inhibition, primary screen. HEK293T StAR-luciferase reporter, SF-1/DAX-1 repression relief. inhibition, % at 6.8 µM. 370,000 compounds, 1.1% hits;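 active means inhibition above the mean over all tested compounds plus 3 SD, cut at about 3.6% in these data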;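 further: 0% = DAX-1 cells with DMSO and 100% = cells lacking DAX-1 with DMSO; higher inhibition means more luminescence from relief of DAX-1 repression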
hcDAF12 agonist – activates DAF-12 receptor from parasite H. contortus | HEK293 hcDAF-12 lit1-tk-luc reporter, luminescence; 0% DMSO, 100% Δ7-dafachronic acid | activation, % at 6.8 µM | 370,000 compounds, 1.4% hits | AID 652067;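 active means activation above the mean of all tested compounds plus 3 SD, cut at about 5.5% in these data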;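 further: 100% = response to 3 µM Δ7-dafachronic acid high control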
hgDAF-12 ag – agonists of H. glycines DAF-12 nuclear receptor; AID 687014; 370,000 compounds, 1.8% hits; activation, % at 6.8 µM; HEK293 GAL4-hgDAF12 UAS-luciferase reporter, agonist luminescence; normalized to butyrate control;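 active means activation above a cutoff set at the mean of all screened compounds plus 3 SD, cut at about 10% in these data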;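 further: 0% = DMSO wells and 100% = sodium butyrate wells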
Numbers without * were called inactive; · = no result shown. Hits are enriched below; roughly 4.1% of the tested compounds scored in any of these assays.

SMILES | DAX1 inh-1 | ssDAF-12 act | DAX1 inh-2 | hcDAF12 agonist | hgDAF-12 ag
CCC(=O)Nc1cccc(NC(=S)NC(=O)c2ccccc2)c1 | -1 | -1 | 1 | 3 | 13*
CCOC(=O)CC(=O)CSc1nc2ccc(C)cc2cc1C#N | 6.7* | 0.9* | 3.8* | 4 | 11*
COc1ccc(CN2C3=N[C@H](c4ccccc4)CC(=O)N3/C(=C\c3ccccc3)C2c2ccco2)c(OC)c1 (some centres undefined) | · | 0 | 0 | 0 | -1
Cn1c2[n+](c3ccc(Cl)cc3c1=O)Cc1ccccc1-2 | 5.7* | 0 | 0 | 0 | 3
C[C@H]1[C@@H](NC(=O)/C=C/c2ccccc2)CC[C@@]23CCCN2C(=O)CCC[C@@H]13 | · | -1 | · | 0 | 8
Cc1ccsc1/C=N/Nc1ncc(Cl)cc1Cl | 1 | 0 | 3 | 4 | 11*
O=C(Cc1cn2ccsc2n1)NCc1ccccc1 | 0 | 0 | 0 | 6.0* | 3
COc1cccc(NC(=O)C2CCCN2C(=O)Nc2ccc(Cl)cc2)c1 (centres undefined) | · | -2 | 0 | -2 | 3
COC(=O)[C@]12C[C@H](CC(=O)N3CCN(C(=O)c4ccco4)CC3)C(=O)N(CCC3=CCCCC3)C1=C[C@H](C1CCCC1)O[C@@H]2C | · | -2 | 0 | -1 | 1
C[C@@H]1COc2cc(Br)ccc2S(=O)(=O)N1Cc1cn(Cc2ccccc2)nn1 | · | -1 | -1 | -1 | 0
O=C(O)/C=C/C(=O)Nc1nccs1 | -1 | 0 | 0 | 3 | 2
CCN(CC)C(=O)CC[C@@H]1CC[C@]2(CCCN(C(=O)C3CCCCC3)C2)O1 | · | -1 | -1 | -2 | 3
Cn1cc([C@]2(O)C(=O)Nc3ccc(Br)cc32)c2ccccc21 | · | 0.9* | 0 | 1 | 1
Cc1ccccc1OC(=O)C1C(c2ccccc2)C(C(=O)O)C1c1ccccc1 (centres undefined) | 5.0* | 0 | 0 | 5 | 3
S=C(NCCc1ccccn1)Nc1ccccc1Cl | 0 | -2 | 0 | -2 | -2
COc1ccccc1-c1ccc(Nc2cccc(C(C)=O)c2)nn1 | 1 | -2 | 0 | 1 | 4
CCCCNC(=O)C[C@@H]1C(=O)N2CCCC3=C2[C@@]1(C(=O)OC)CCCC3 | · | -1 | 0 | 1 | 0
CC(C)c1c(Cl)c(O)c(-c2ccccc2)c(=O)n1-c1ccc(F)cc1 | -1 | 0 | 0 | 5.7* | 0
O=C(NC(=S)Nc1ccc2c(c1)OCCO2)c1ccco1 | 4.5* | 0 | 2 | 4 | 11*
CCOC(=O)[C@@]12CN(C(=O)OC(C)(C)C)CC=C1N(Cc1ccc(OC)cc1)C(=O)[C@H]2CC(=O)NCCC(C)C | · | -1 | -1 | -3 | -2
CC(C)c1ccc(/C=C/C(=O)O)cc1 | 4.3* | 0 | 1 | 1 | 2
O=C1SC(c2ccccc2)=C/C1=C\N1CCCCC1 | 0 | 0 | 1 | 6.1* | 1
Cc1ccc2cccc(NC(=S)NC(=O)c3ccccc3)c2n1 | -1 | 1.0* | 0 | 5.7* | 2
CCCc1nc2ccc(C)cn2c1Cc1ccsc1 | · | 0 | 2 | 5.6* | 5
COC(=O)c1cc2c(c3c4cc(F)ccc4n(S(=O)(=O)c4cccc(C)c4)c13)C(=O)N(Cc1ccc(N(C)C)cc1)C2 | · | 0 | 0 | 0 | 2
SMILES | DAX1 inh-1 | ssDAF-12 act | DAX1 inh-2 | hcDAF12 agonist | hgDAF-12 ag
O=Nc1ccc(NO)c2ccccc12 | -1 | 1.2* | -3 | 3 | -1
O=Cc1cscc1[B-](F)(F)F | · | -1 | -1 | -2 | -1
O=C(NCc1cccs1)C1CCN(S(=O)(=O)c2cccc3ccccc23)CC1 | · | -1 | 0 | 0 | -2
N#Cc1ccc(CSc2nnc3[nH]c(=O)cc(N)n23)cc1 | 0 | -1 | 0 | -2 | -1
CN(C)c1ccc(/C=N\Nc2ccccn2)cc1 | 6.2* | 0 | 2 | 4 | 9
O=C(CSc1nc2ccccc2nc1N1CCCCC1)N1CCN(C(c2ccccc2)c2ccc(Cl)cc2)CC1 (centres undefined) | · | -1 | 0 | -1 | -2
COc1ccccc1/C=N/NC(=O)c1ccc2c(c1)OCO2 | 4.3* | -1 | 0 | 0 | 4
CCOC(=O)c1ccc(N2Cc3ccccc3C2=NC(=O)c2cccs2)cc1 | 0 | -1 | 2 | -1 | 1
